Rows were chosen to be rich in hits. Some 1.8% of all compounds tested hit in one or more screens of this group.
ALOX12 inh – inhibitors of human 12S-lipoxygenase ALOX12; P18054; 580,000 compounds, 1.1% hits; Potency, µM (top dose mostly 108 µM), for the others: at the top dose activity change, negative = inhibition, most hits filed as inhibitors; AID 1671190; purified 12hLO, xylenol orange hydroperoxide absorbance; note: potency is the fitted concentration of half-maximal effect; % is set by controls: 0 for no effect and ±100 for the full control effect
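Purified human 12hLO (150 nM final) in 25 mM Hepes, 0.01% Triton X-100, pH 7.0 was preincubated 15 min at room temperature with compound. Then 40 uM arachidonic acid was added, 30 min. Hydroperoxide was read by Fe-XO absorbance ratio 573/405 nm.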
A-T KAP1 phos – candidate therapy for ataxia-telangiectasia. 320,000 compounds, 0.19% hits. F2112 A-T fibroblasts, KAP-1 phosphorylation AlphaLISA; neocarzinostatin DNA damage 30 min before lysis. Potency, µM (titrated, usually from 57.5 µM), for the others: at the highest dose activation, hits mostly activators; note: potency is the fitted concentration of half-maximal effect; % of control where 0% means no effect; nearly all actives have a fitted effect of over 45% in size
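hTERT-immortalized A-T patient fibroblasts (F2112), 500 cells/well in OPTI-MEM, 1% FBS, got compounds for 60 min, then NCS for 30 min at 37C. Lysates were then assayed for phospho-KAP-1 by AlphaLISA (anti-pKAP1 donor, anti-KAP1 acceptor beads), 6 hr at 25C.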
KCNH2 WT inh – KCNH2 (human, wildtype) channel inhibition. Q12809. U2OS, BacMam KCNH2, thallium flux FluxOr; active compounds read low. activity change, % at 1.84 µM. 340,000 compounds, 0.37% hits. AID 720551;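 active = maximum activity change below -70%; inconclusive = maximum activity change between -70% and -50%; inactive = maximum activity change above -50%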; note: % is set by controls: 0 for no effect and ±100 for the full control effect
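U2OS cells were transduced with wild-type KCNH2 virus (2.03 x 10^8 / mL) for 4 h at room temperature, then cultured overnight at 37 C. Thallium flux was read with FluxOr dye. Rate constants were normalized to DMSO controls.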
KCNH2 3.1 inh – KCNH2 3.1 (human) potassium channel inhibition; AID 720553; U2OS KCNH2 3.1, thallium flux FluxOr; active compounds read low; activity change, % (tested at about 1.8 µM); 340,000 compounds, 0.95% hits;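 active = maximum activity change below -70%; inconclusive = maximum activity change from -70% to -50%; inactive = maximum activity change above -50%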;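 note: thallium influx rate constant from kinetic fluorescence after stimulation buffer; % is set by controls: 0 for no effect and ±100 for the full control effect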
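Steps: virus added to U2OS suspension (4 h, RT, dark); medium with 10% FBS added, cells plated, 37 C overnight; FluxOr/Red40 loading buffer 45 min RT; stimulation buffer, 2 min kinetic read; rate constant normalized.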
The depositor's hits bear a star; u = inconclusive; x = no result given; [ ] = another dose, or the depositor's remark. Unless noted, calls come from the whole dose curve; as a rule, active = well fitted curve in the direction sought with a large enough effect; inconclusive = small, poorly fitted or top-dose-only effect, or another doubt; inactive = no such curve, though single readings can be large; an effect the other way counts as inactive or inconclusive.

SMILES | ALOX12 inh | A-T KAP1 phos | KCNH2 WT inh | KCNH2 3.1 inh
O=C(N/N=C1/CCc2ccccc21)c1ccc(F)cc1 | 13.7% | x | x | x
COC(=O)c1cc(COC(=O)c2cccnc2SC)oc1C | 39.8µM* | 14.8% | 26.5 | -18.2
Cc1ccc(-c2cc3c(=O)n(CCNC(=O)c4ccc5cc[nH]c5c4)ccn3n2)cc1C | -15.4% | x | x | x
CCCc1nn2cc(-c3ccc(C)c(C)c3)nc2s1 | -10.9% | x | x | x
CC1CCCCC1NC(=O)CN1CCC(NC(=O)c2ccc([N+](=O)[O-])cc2)CC1 (centres undefined) | 3.7% | -0.6% | 18.1 | -2.9
CN(C)CCCNC(=O)/C(=C\C=C\c1ccccc1)NC(=O)c1ccc([N+](=O)[O-])cc1 | u | 9.5% | -72.2* | -99.0*
CCCCOc1cccc(C(=O)Nc2ccc3oc(-c4ccncc4)nc3c2)c1 | -22.8% | x | x | x
Cc1ccc(S(=O)(=O)N2CCN(CC(=O)Nc3ccc([N+](=O)[O-])cc3)CC2)cc1C | -12.2% | 0.9% | -75.9* | -91.8*
Cc1ccccc1-c1ccc2ncnc(NC3CC3)c2c1 | -20.7% | x | x | x
O=C(Nc1ccccc1F)C(=Cc1sc(N2CCOCC2)nc1-c1ccccc1)C(=O)Nc1ccccc1F | -7.9% | 0.4% | -0.9 | -77.5*
COc1cc(C(=O)NNC(=S)NC(=O)c2ccc3c(c2)OCO3)cc(OC)c1OC | u | -4.5% | -6.4 | u
O=C(Nc1ccc(F)cc1)c1cn(-c2ccccc2)nn1 | -24.9% | x | x | x
O=C(CCc1ccccc1)Nc1cccc(-c2nnc3n2CCCC3)c1 | 27.5% | x | x | x
CC(C)OC(=O)COc1ccc2cc(-c3ccccc3)c(=O)oc2c1 | 11.8% | x | x | x
O=C1S/C(=C\c2ccc(N3CCOCC3)o2)C(=O)N1Cc1ccc(F)cc1 | x | 6.3% | -15.6 | -0.1
Cc1ccc(C(=O)c2cc(O)c(O)c([N+](=O)[O-])c2)cc1 | 0.0544µM* | x | x | x
CC(C)CCn1c(SCC(=O)c2ccccc2)nc2c1c(=O)n(C)c(=O)n2C | 17.8µM* | x | x | x
N[n+]1cccc2ccccc21 | 17.8µM* | x | x | x
Cc1ccc(-c2nonc2NC(=O)COc2cccc(C)c2)cc1 | -6.1% | x | x | x
COC(=O)c1ccc(NC(=O)CN2CCCC2)cc1 | -20.3% | 8.4% | -6.5 | 0.3
Cc1ccc(N=C2NN=C(c3cc(C)n(CC4CCCO4)c3C)CS2)cc1C (centres undefined) | 35.5µM* | x | x | x
CCOC(=O)N1CCc2c(sc(NC(=O)CN3CCN(C)CC3)c2C(=O)Nc2ccccc2)C1 | 4.3% | 11.7% | u | -97.1*
O=C(CCc1ccccc1)NNC(=O)c1ccc(Cl)cc1 | 4.0% | 3.9% | 5.8 | -4.5
Cc1nc2c(OCc3ccccc3)cccn2c1N(C)C(=O)C1CCCCC1 | 50.1µM* | x | x | x
CCOC(=O)c1c(N)c2cc([N+](=O)[O-])ccc2n1C | 62.3% | -2.9% | -7.4 | -96.8*
SMILES | ALOX12 inh | A-T KAP1 phos | KCNH2 WT inh | KCNH2 3.1 inh
COc1cc(=O)n2c(c1C(=O)N1CCN(c3ccccc3C)CC1)CCCC2 | 24.0% | x | x | x
COc1cc(C(=O)NNC(=S)NC(=O)c2ccccc2C)cc(OC)c1OC | -20.0% | -10.4% | 1.0 | -10.8
O=C(CSc1nnc(-c2cccnc2)n1Cc1ccco1)N1c2ccccc2Sc2ccccc21 | 31.6µM* | 10.3% | 4.9 | 0.9
CCOC(=O)c1c(S(=O)(=O)N2CCN(C3CCCCC3)CC2)c(C)n(C)c1C | 0.1% | -5.1% | -8.0 | -14.4
Cc1ccccc1NC(=O)C1=Cc2sc3c(c2CS1)CCCC3 | 20µM* | x | x | x
CCCCCc1ccc(C(C)=O)cc1 | 15.0% | x | x | x
CCOC(=O)C1(Cc2ccc(Cl)cc2)CCN(CCCn2cccn2)CC1 | -26.0% | 1.5% | -44.8 | -118.8*
N#Cc1cc2c([nH]c1=O)CCCC2 | -4.5% | 4.5% | -5.1 | 4.3
COc1ccc(Br)cc1C(=O)Nc1ccccc1N1CCN(C(=O)c2ccccc2)CC1 | -27.4% | 1.6% | -84.5* | 16.5
COc1ccccc1OC(=O)Nc1ccc(Cl)cc1 | 9.1% | 0.708µM* | 10.6 | -3.9
CN(CC(=O)N1CCCC(CCc2ccc(F)cc2)C1)C1CCNCC1 (centres undefined) | 14.8% | x | x | x
CCOC(=O)c1c(S(=O)(=O)N2CCCC2)nn(CC)c1C | 12.6µM* | x | x | x
Cc1cccc(C)c1NC(=O)C(c1ccc(C#N)cc1)n1c(=O)c(-c2ccco2)nc2ccccc21 (centres undefined) | 11.2µM* | x | x | x

Bioassay records: PubChem, National Center for Advancing Translational Sciences (NCATS)
